Test results as given in the supplement of paper PMC10127200.
Structures can show the parent of a compound that is named as a salt.

What was measured:
Test in all cases: Euclidean distance of Cell Painting phenotypic profile (signed KS, 77 features) to DMSO centroid (dimensionless distance); 5 or 10 uM (library dependent); higher = stronger phenotypic change vs DMSO (phenoactivity)
Conditions in all cases: 48 h
786-O = tested on: 786-O
Outline: (§1)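 Harmony extracted 77 features from 20X confocal images (9 fields/well) of stained cells, scoring each as a signed Kolmogorov-Smirnov statistic against same-plate vehicle wells. The cells, five cancer lines and a healthy fibroblast line, had received library compounds for 48 h at 10 or 5 uM depending on library, with 0.1% DMSO final. Phenoactivity is the Euclidean distance from each plate-position-corrected, correlation-weighted, top-dose replicate-averaged profile to the median vehicle profile.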

A549 = tested on: A549
Outline: as §1

DU145 = tested on: DU145
Outline: as §1

FB = tested on: FB
Outline: as §1

HEPG2 = tested on: HEPG2
Outline: as §1

OVCAR4 = tested on: OVCAR4
Outline: as §1

SMILES | Euclidean distance (786-O) | Euclidean distance (A549) | Euclidean distance (DU145) | Euclidean distance (FB) | Euclidean distance (HEPG2) | Euclidean distance (OVCAR4)
O=C(O)Cc1ccccc1Nc1c(Cl)cccc1Cl [Diclofenac Potassium] | 1.38 | 0.427 | 0.963 | 1.35 | 1.1 | 0.893
Cc1ccc(-c2nc(N)nc3c2nnn3Cc2cccc(CO[C@H]3CCOC3)n2)o1 | 0.843 | 0.446 | 0.81 | 1.32 | 0.731 | 0.627
C[C@H]1c2cccc(O)c2C(=O)C2=C(O)[C@]3(O)C(=O)C(C(N)=O)=C(O)[C@@H](N(C)C)[C@@H]3[C@@H](O)[C@@H]21 [Doxycycline monohydrate] | 0.783 | 0.495 | 1.01 | 0.929 | 0.637 | 0.672
C=CC(=O)N1CCC(CNc2ncnc(N)c2-c2ccc(Oc3ccccc3)cc2)CC1 [Evobrutinib] | 0.935 | 0.683 | 2.24 | 0.97 | 0.714 | 0.874
CC(C)c1c(C(=O)Nc2ccccc2)c(-c2ccccc2)c(-c2ccc(F)cc2)n1CC[C@@H](O)C[C@@H](O)CC(=O)O [atorvastatin] | 1.57 | 1.35 | 3.44 | 3.29 | 0.836 | 1.24
C#C[C@]1(O)CC[C@H]2[C@@H]3CCC4=CC(=O)CC[C@@H]4[C@H]3C(=C)C[C@@]21CC [Etonogestrel] | 0.851 | 0.713 | 0.98 | 1.21 | 0.628 | 1.03
CCOc1ccc(Cc2cc([C@@H]3O[C@H](SC)[C@@H](O)[C@H](O)[C@H]3O)ccc2Cl)cc1 [Sotagliflozin (LX4211)] | 1.32 | 1.07 | 1.9 | 0.889 | 0.553 | 0.781
CCc1cc(Nc2nccc(-c3c(-c4ccc(OC)c(C(=O)Nc5c(F)cccc5F)c4)nc4ccccn34)n2)c(OC)cc1N1CCC(N2CCN(S(C)(=O)=O)CC2)CC1 | 1.24 | 1.6 | 1.12 | 0.954 | 1.11 | 1.26
O=C(O)COC(=O)Cc1ccccc1Nc1c(Cl)cccc1Cl [Aceclofenac] | 1.26 | 0.455 | 1.1 | 0.795 | 0.607 | 0.86
CS(=O)(=O)OCCCCOS(C)(=O)=O [Busulfan] | 1.22 | 0.648 | 0.667 | 0.953 | 0.977 | 1.95
CC(=O)[C@H]1CC[C@H]2[C@@H]3C[C@H](C)C4=CC(=O)CC[C@]4(C)[C@H]3[C@@H](O)C[C@]12C [Medrysone] | 1.22 | 1.8 | 1.96 | 1.72 | 0.963 | 1.81
COc1ccc(NS(=O)(=O)c2sc3ccc(Cl)cc3c2C)cc1N1CCNCC1 | 2.31 | 1.39 | 1.12 | 1.13 | 1.35 | 1.29
Cc1cnc(Nc2ccc(N3CCN(C)CC3)cc2)nc1Nc1cccc(S(=O)(=O)NC(C)(C)C)c1 | 3.77 | 4.93 | 3.18 | 3.58 | 2.58 | 3.26
C=CCc1cccc(/C=N/NC(=O)CN2CCN(Cc3ccccc3)CC2)c1O | 2.25 | 2.14 | 1.28 | 1.79 | 2.31 | 2.68
C/C=C(/C)C(=O)O[C@H]1[C@H](OC(C)=O)[C@@]2(CO)C(CC1(C)C)C1=CCC3[C@@]4(C)CCC(O[C@@H]5O[C@H](C(=O)O)[C@@H](O[C@@H]6O[C@H](CO)[C@@H](O)[C@H](O)[C@H]6O)[C@H](O)[C@H]5O[C@@H]5O[C@H](CO)[C@@H](O)[C@H](O)[C@H]5O)[C@](C)(CO)C4CC[C@@]3(C)[C@]1(C)C[C@H]2O.C/C=C(\C)C(=O)O[C@H]1[C@H](OC(C)=O)[C@@]2(CO)C(CC1(C)C)C1=CCC3[C@@]4(C)CCC(O[C@@H]5O[C@H](C(=O)O)[C@@H](O[C@@H]6O[C@H](CO)[C@@H](O)[C@H](O)[C@H]6O)[C@H](O)[C@H]5O[C@@H]5O[C@H](CO)[C@@H](O)[C@H](O)[C@H]5O)[C@](C)(CO)C4CC[C@@]3(C)[C@]1(C)C[C@H]2O (some centres undefined) [Escin] | 1.14 | 0.784 | 0.972 | 1.18 | 0.678 | 1.24
CO[C@H]1C[C@@H]2CC[C@@H](C)[C@@](O)(O2)C(=O)C(=O)N2CCCC[C@H]2C(=O)O[C@H]([C@H](C)C[C@@H]2CC[C@@H](OP(C)(C)=O)[C@H](OC)C2)CC(=O)[C@H](C)/C=C(\C)[C@@H](O)[C@@H](OC)C(=O)[C@H](C)C[C@H](C)/C=C/C=C/C=C/1C [Deforolimus] | 2.73 | 2.02 | 1.35 | 3.08 | 1.23 | 2.14
CCCNc1nc(Nc2ccc(C#N)cc2)ncc1C#CCCCNC(=O)[C@H](C)N(C)C(=O)/C=C/CN(C)C | 6.39 | 4.68 | 5.29 | 5.42 | 5 | 5.67
C=C1/C(=C\C=C2/CCC[C@]3(C)[C@@H]([C@H](C)CCCC(C)(C)O)CC[C@@H]23)C[C@@H](O)C[C@@H]1O [Calcitriol] | 1.91 | 1.1 | 1.24 | 2.23 | 0.859 | 1.36
C[C@]12CC[C@H](O)CC1=CC[C@@H]1[C@@H]2CC[C@]2(C)C(n3cnc4ccccc43)=CC[C@@H]12 [Galeterone] | 0.604 | 1.11 | 0.901 | 1.35 | 2.1 | 1.04
C[C@@H]1C[C@H]2[C@@H]3CCC4=CC(=O)C=C[C@]4(C)[C@@]3(F)[C@@H](O)C[C@]2(C)[C@@]1(O)C(=O)CO [Dexamethasone (DHAP)] | 1.45 | 2.32 | 2.14 | 1.75 | 0.718 | 1.86
N[C@@H](Cc1cc(I)c(Oc2ccc(O)c(I)c2)c(I)c1)C(=O)O [Triiodothyronine] | 1.04 | 1.57 | 1.08 | 0.968 | 0.865 | 1.58
CCOc1ccn(-c2ccc(F)cc2)c(=O)c1C(=O)Nc1ccc(Oc2ccnc(N)c2Cl)c(F)c1 | 1.2 | 3.4 | 1.66 | 2.27 | 1.66 | 2.55

SMILES | Euclidean distance (786-O) | Euclidean distance (A549) | Euclidean distance (DU145) | Euclidean distance (FB) | Euclidean distance (HEPG2) | Euclidean distance (OVCAR4)
O=C(NCc1ccccc1)c1csc(Nc2ccncn2)n1 [Thiazovivin] | 1.92 | 1.18 | 2.87 | 2.01 | 1.84 | 1.6
O=C(O)Cc1ccccc1Nc1c(Cl)cccc1Cl [Diclofenac Diethylamine] | 0.84 | 0.842 | 0.728 | 0.689 | 0.397 | 0.97
Nc1ncccc1-c1nc2ccc(-c3ccccc3)nc2n1-c1ccc(C2(N)CCC2)cc1 [Miransertib (ARQ 092) HCl] | 4.75 | 4.1 | 2.87 | 4.17 | 4.52 | 3.46
CC[C@H]1OC(=O)[C@H](C)[C@@H](O[C@H]2C[C@@](C)(OC)[C@@H](O)[C@H](C)O2)[C@H](C)[C@@H](O[C@@H]2O[C@H](C)C[C@H](N(C)C)[C@H]2O)[C@](C)(O)C[C@@H](C)CN[C@H](C)[C@@H](O)[C@]1(C)O [Azathramycin] | 1.51 | 0.559 | 0.734 | 0.693 | 1.08 | 0.873
CC(C)(CO)[C@@H](O)C(=O)NCCCO [D panthenol] | 1.37 | 0.791 | 0.819 | 1.14 | 0.659 | 1.64
CC1COc2c(N3CCN(C)CC3)c(F)cc3c(=O)c(C(=O)O)cn1c23 (centres undefined) [Ofloxacin] | 1.01 | 0.65 | 0.81 | 0.702 | 0.545 | 1.25
CCOCCn1c(C2CCN(CCc3ccc(C(C)(C)C(=O)O)cc3)CC2)nc2ccccc21 [Bilastine] | 1.25 | 1.12 | 1.37 | 0.933 | 0.505 | 0.894
O=S(=O)(c1ccccc1)c1cnc2c(N3CCNCC3)cccc2c1 | 0.96 | 0.917 | 0.761 | 0.827 | 1.94 | 0.986
C/C=C(/C(=C/C)c1ccc(O)cc1)c1ccc(O)cc1 [Dienestrol] | 0.782 | 0.603 | 0.8 | 0.859 | 0.715 | 0.784
CC(C)Oc1ccc(-c2nc(-c3cccc4c3CC[C@@H]4NCCO)no2)cc1C#N [Ozanimod (RPC1063)] | 1.97 | 1.08 | 0.79 | 1.6 | 1.46 | 1.68
COc1ccc2cc1Oc1ccc(cc1)C[C@H]1c3c(cc4c(c3Oc3cc5c(cc3OC)CCN(C)[C@@H]5C2)OCO4)CCN1C [Cepharanthine] | 4.22 | 4.24 | 3.62 | 4.8 | 3.63 | 3.87
Cn1cc(C(=O)[C@@H]2CCc3[nH]cnc3C2)c2ccccc21 [Ramosetron Hydrochloride] | 1.07 | 0.965 | 0.791 | 1.34 | 0.731 | 1.41
CCN(CC)Cc1cc(Nc2ccnc3cc(Cl)ccc23)ccc1O [Amodiaquine dihydrochloride dihydrate] | 3.19 | 3.25 | 1.79 | 3.65 | 3.36 | 2.54
CCN(CC)CCNC(=O)c1cc(Cl)c(N)cc1OC [Metoclopramide HCl] | 0.662 | 0.513 | 0.62 | 0.54 | 0.614 | 0.647
CC(CN(C)C)CN1c2ccccc2Sc2ccccc21 (centres undefined) [Alimemazine Tartrate] | 1.33 | 1.55 | 1.73 | 2.43 | 2.13 | 1.33
N=C(N)NC(=O)c1nc(Cl)c(N)nc1N [Amiloride HCl dihydrate] | 1.53 | 1.27 | 1.11 | 1.58 | 0.663 | 1.28
COc1cc(C(=O)O)ccc1NC(=O)[C@@H]1N[C@@H](CC(C)(C)C)[C@](C#N)(c2ccc(Cl)cc2F)[C@H]1c1cccc(Cl)c1F [Idasanutlin (RG-7388)] | 1.61 | 1.57 | 1.55 | 1.43 | 1.15 | 1.59
CO[C@H]1C[C@@H]2CC[C@@H](C)[C@@](O)(O2)C(=O)C(=O)N2CCCC[C@H]2C(=O)O[C@H]([C@H](C)C[C@@H]2CC[C@H](n3cnnn3)[C@H](OC)C2)CC(=O)[C@H](C)/C=C(\C)[C@@H](O)[C@@H](OC)C(=O)[C@H](C)C[C@H](C)/C=C/C=C/C=C/1C [Zotarolimus(ABT-578)] | 2.27 | 1.83 | 1.38 | 2.7 | 1.45 | 2.09
Cc1nc(N)sc1-c1ccnc(Nc2ccc(N3CCOCC3)cc2)n1 | 2.86 | 3.52 | 1.18 | 1.92 | 2.08 | 2.59
Cc1ccc(/C(=C\CN2CCCC2)c2ccccn2)cc1 [Triprolidine Hydrochloride] | 0.627 | 0.986 | 0.542 | 1.16 | 1.31 | 1.02
CC(O)(P(=O)(O)O)P(=O)(O)O [Etidronate] | 1.27 | 1.25 | 1.1 | 1.04 | 0.55 | 1.15
C[C@H](CCC(=O)O)[C@H]1CC[C@H]2[C@@H]3[C@H](O)C[C@@H]4C[C@H](O)CC[C@]4(C)[C@H]3C[C@H](O)[C@]12C [Cholic acid] | 1.14 | 0.83 | 0.953 | 0.727 | 0.875 | 1.12
